About 2,000 (36%) of roughly 5,500 compounds were called active. Roughly 18% stayed inconclusive and do not appear here. Rule as the data show it: active = normalized growth mostly below about 0.91 (no sharp cut-off); inconclusive = no clear call, values can overlap the other calls; inactive = mostly above about 0.92. This is one part of the list.
Test: chemical genetic growth profiling, strain panel (AID 1159580);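 also: tested at 20 µM; growth read once vehicle control cultures reached saturation at 30 °C; 1 = growth at the plate median or of vehicle wells; lower values mean less growth of the strain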
Settings: growth OD
[1] = S. cerevisiae deletion strains, locus YAL013W, strain DEP1, active compounds read low
[2] = S. cerevisiae deletion strains, locus YBR229C, strain ROT2, active compounds read low
[3] = S. cerevisiae deletion strains, locus YDL101C, strain DUN1, active compounds read low
[4] = S. cerevisiae deletion strains, locus YDL134C, strain PPH21, active compounds read low
[5] = S. cerevisiae deletion strains, locus YDR150W, strain NUM1, active compounds read low
[6] = S. cerevisiae deletion strains, locus YEL061C, strain CIN8, active compounds read low
[7] = S. cerevisiae deletion strains, locus YGR078C, strain PAC10, active compounds read low
[8] = S. cerevisiae deletion strains, locus YHR030C, strain SLT2, active compounds read low
[9] = S. cerevisiae deletion strains, locus YHR087W, strain rtc3, active compounds read low
[10] = S. cerevisiae deletion strains, locus YJR043C, strain POL32, active compounds read low
[11] = S. cerevisiae deletion strains, locus YJR075W, strain HOC1, active compounds read low
[12] = S. cerevisiae deletion strains, locus YLR039C, strain RIC1, active compounds read low
[13] = S. cerevisiae deletion strains, locus YLR058C, strain SHM2 (second series), active compounds read low
[14] = S. cerevisiae deletion strains, locus YLR085C, strain ARP6, active compounds read low
[15] = S. cerevisiae deletion strains, locus YLR262C, strain YPT6, active compounds read low
[16] = S. cerevisiae deletion strains, locus YML094W, strain GIM5, active compounds read low
[17] = S. cerevisiae deletion strains, locus YMR219W, strain ESC1, active compounds read low
[18] = S. cerevisiae deletion strains, locus YMR263W, strain SAP30, active compounds read low
[19] = S. cerevisiae deletion strains, locus YNL153C, strain GIM3, active compounds read low
[20] = S. cerevisiae deletion strains, locus YNL298W, strain CLA4 (second series), active compounds read low
[21] = S. cerevisiae deletion strains, locus YNL322C, strain KRE1, active compounds read low
[22] = S. cerevisiae deletion strains, locus YNR030W, strain Alg12, active compounds read low
[23] = S. cerevisiae deletion strains, locus YOL006C, strain TOP1, active compounds read low
[24] = S. cerevisiae deletion strains, locus YPL055C, strain LGE1, active compounds read low
[25] = S. cerevisiae deletion strains, locus YPL241C, strain CIN2, active compounds read low
[26] = S. cerevisiae deletion strains, locus YPR135W, strain CTF4, active compounds read low
[27] = S. cerevisiae deletion strains, locus YAR019C, strain CDC15, active compounds read low
[28] = S. cerevisiae deletion strains, locus YBL105C, strain PKC1, active compounds read low
[29] = S. cerevisiae deletion strains, locus YBR135W, strain CKS1, active compounds read low
[30] = S. cerevisiae deletion strains, locus YBR136W, strain MEC1, active compounds read low
[31] = S. cerevisiae deletion strains, locus YBR160W, strain CDC28, active compounds read low
[32] = S. cerevisiae deletion strains, locus YDL017W, strain CDC7, active compounds read low
[33] = S. cerevisiae deletion strains, locus YDL028C, strain MPS1, active compounds read low
[34] = S. cerevisiae deletion strains, locus YDL108W, strain KIN28, active compounds read low
[35] = S. cerevisiae deletion strains, locus YDL132W, strain cdc53, active compounds read low
[36] = S. cerevisiae deletion strains, locus YDL214C, strain PRR2, active compounds read low
[37] = S. cerevisiae deletion strains, locus YDR052C, strain DBF4, active compounds read low
[38] = S. cerevisiae deletion strains, locus YDR054C, strain cdc34, active compounds read low
[39] = S. cerevisiae deletion strains, locus YDR226W, strain ADK1, active compounds read low
[40] = S. cerevisiae deletion strains, locus YDR477W, strain SNF1, active compounds read low
[41] = S. cerevisiae deletion strains, locus YER123W, strain YCK3, active compounds read low
[42] = S. cerevisiae deletion strains, locus YER133W, strain GLC7, active compounds read low
[43] = S. cerevisiae deletion strains, locus YFL009W, strain cdc4, active compounds read low
[44] = S. cerevisiae deletion strains, locus YFL029C, strain CAK1, active compounds read low
[45] = S. cerevisiae deletion strains, locus YFR003C, strain YPI1, active compounds read low
[46] = S. cerevisiae deletion strains, locus YFR019W, strain FAB1, active compounds read low
[47] = S. cerevisiae deletion strains, locus YFR028C, strain CDC14, active compounds read low
[48] = S. cerevisiae deletion strains, locus YGR040W, strain KSS1, active compounds read low
[49] = S. cerevisiae deletion strains, locus YGR052W, strain FMP48, active compounds read low
[50] = S. cerevisiae deletion strains, locus YGR092W, strain DBF2, active compounds read low
[51] = S. cerevisiae deletion strains, locus YHR079C, strain IRE1, active compounds read low
[52] = S. cerevisiae deletion strains, locus YHR082C, strain KSP1, active compounds read low
[53] = S. cerevisiae deletion strains, locus YHR205W, strain SCH9, active compounds read low
[54] = S. cerevisiae deletion strains, locus YIL147C, strain SLN1, active compounds read low
[55] = S. cerevisiae deletion strains, locus YJL095W, strain BCK1, active compounds read low
[56] = S. cerevisiae deletion strains, locus YJL128C, strain PBS2, active compounds read low
[57] = S. cerevisiae deletion strains, locus YJL157C, strain FAR1, active compounds read low
[58] = S. cerevisiae deletion strains, locus YJR016C, strain ILV3, active compounds read low
[59] = S. cerevisiae deletion strains, locus YJR066W, strain TOR1 (second series), active compounds read low
[60] = S. cerevisiae deletion strains, locus YJR066W, strain TOR1, active compounds read low
[61] = S. cerevisiae deletion strains, locus YKL048C, strain ELM1, active compounds read low
[62] = S. cerevisiae deletion strains, locus YKL067W, strain YNK1, active compounds read low
[63] = S. cerevisiae deletion strains, locus YKL101W, strain HSL1, active compounds read low
[64] = S. cerevisiae deletion strains, locus YKL193C, strain SDS22, active compounds read low
[65] = S. cerevisiae deletion strains, locus YKL203C, strain TOR2, active compounds read low
[66] = S. cerevisiae deletion strains, locus YLR113W, strain HOG1, active compounds read low
[67] = S. cerevisiae deletion strains, locus YLR133W, strain CKI1, active compounds read low
[68] = S. cerevisiae deletion strains, locus YLR403W, strain SFP1, active compounds read low
[69] = S. cerevisiae deletion strains, locus YML070W, strain DAK1, active compounds read low
[70] = S. cerevisiae deletion strains, locus YMR001C, strain CDC5, active compounds read low
[71] = S. cerevisiae deletion strains, locus YMR205C, strain PFK2 (second series), active compounds read low
[72] = S. cerevisiae deletion strains, locus YMR277W, strain FCP1, active compounds read low
[73] = S. cerevisiae deletion strains, locus YNL006W, strain LST8, active compounds read low
[74] = S. cerevisiae deletion strains, locus YNL020C, strain ARK1, active compounds read low
[75] = S. cerevisiae deletion strains, locus YNL161W, strain CBK1, active compounds read low
[76] = S. cerevisiae deletion strains, locus YNL183C, strain NPR1, active compounds read low
[77] = S. cerevisiae deletion strains, locus YNL207W, strain RIO2, active compounds read low
[78] = S. cerevisiae deletion strains, locus YNL222W, strain SSU72, active compounds read low
[79] = S. cerevisiae deletion strains, locus YNL307C, strain MCK1 (second series), active compounds read low
[80] = S. cerevisiae deletion strains, locus YOL078W, strain AVO1, active compounds read low
[81] = S. cerevisiae deletion strains, locus YOL136C, strain PFK27, active compounds read low
[82] = S. cerevisiae deletion strains, locus YOR061W, strain CKA2, active compounds read low
[83] = S. cerevisiae deletion strains, locus YOR119C, strain RIO1, active compounds read low
[84] = S. cerevisiae deletion strains, locus YOR231W, strain MKK1, active compounds read low
[85] = S. cerevisiae deletion strains, locus YOR329C, strain SCD5, active compounds read low
[86] = S. cerevisiae deletion strains, locus YPL031C, strain PHO85, active compounds read low
[87] = S. cerevisiae deletion strains, locus YPL153C, strain RAD53, active compounds read low
[88] = S. cerevisiae deletion strains, locus YPL204W, strain HRR25, active compounds read low
[89] = S. cerevisiae deletion strains, locus YPL209C, strain IPL1, active compounds read low
[90] = S. cerevisiae deletion strains, locus YPL256C, strain CLN2, active compounds read low
[91] = S. cerevisiae deletion strains, locus YPR025C, strain CCL1, active compounds read low
[92] = S. cerevisiae deletion strains, locus YPR106W, strain ISR1, active compounds read low
[93] = S. cerevisiae deletion strains, locus YPR111W, strain DBF20, active compounds read low
[94] = S. cerevisiae deletion strains, strain NNK1, active compounds read low
[95] = S. cerevisiae deletion strains, strain TSCII, active compounds read low

Measured: normalized growth

Cc1ccc(C(=O)NNC(=O)c2ccncc2)c(C)c1
inactive: [1] 0.994 | [2] 0.993 | S. cerevisiae deletion strains, locus YCL061C, strain MRC1, active compounds read low 1.01 | [3] 1.02 | [4] 1 | [5] 0.925 | [6] 0.993 | [7] 1 | S. cerevisiae deletion strains, locus YGR229C, strain SMI1, active compounds read low 1.01 | [8] 1.01 | [9] 1 | [10] 1.01 | [11] 1.03 | S. cerevisiae deletion strains, locus YKL190W, strain CNB1, active compounds read low 1.01 | [12] 1.03 | [13] 0.994 | [14] 0.98 | [15] 1.02 | [16] 0.983 | [17] 0.988 | [18] 0.965 | S. cerevisiae deletion strains, locus YMR307W, strain GAS1, active compounds read low 1.01 | [19] 1.01 | [20] 1.03 | [21] 0.991 | [22] 1.01 | [23] 1.06 | [24] 0.934 | [25] 0.998 | [26] 1.08 | S. cerevisiae strains, strain wild type, active compounds read low 1.01

COC(=O)Cc1nc(NC(=O)c2ccccc2)sc1C
inactive: [1] 1.02 | [2] 1 | [3] 0.972 | [4] 1.01 | [5] 0.994 | [6] 1.02 | [7] 0.999 | [8] 0.977 | [9] 0.98 | [10] 1.01 | [11] 1 | [12] 1.02 | [13] 1 | [14] 0.889 | [15] 1.12 | [16] 0.948 | [17] 0.994 | [18] 1 | [19] 1 | [20] 1.02 | [21] 1.01 | [22] 0.983 | [23] 0.976 | [24] 0.927 | [25] 0.944 | [26] 1

Cc1ccc(C(=O)Nc2ccc3ccccc3n2)cc1
inactive: [27] 0.956 | [28] 0.954 | [29] 0.958 | [30] 0.965 | [31] 0.95 | [32] 0.964 | [33] 0.964 | [3] 0.96 | [34] 0.963 | [35] 0.96 | [36] 0.92 | [37] 0.976 | [38] 0.94 | [39] 0.956 | [40] 0.937 | [41] 0.906 | [42] 0.929 | [43] 0.954 | [44] 0.956 | [45] 0.961 | [46] 0.983 | [47] 0.944 | [48] 0.925 | [49] 0.99 | [50] 0.892 | [8] 0.938 | [51] 0.933 | [52] 0.994 | [53] 0.954 | [54] 0.963 | [55] 0.952 | [56] 0.954 | [57] 0.917 | [58] 0.946 | [59] 0.918 | [60] 0.978 | [61] 0.948 | [62] 0.93 | [63] 0.95 | [64] 0.957 | [65] 0.986 | [67] 0.944 | [68] 0.934 | [69] 0.901 | [70] 0.966 | [71] 0.941 | [72] 0.956 | [73] 0.966 | [74] 0.947 | [75] 0.944 | [76] 0.959 | [77] 0.964 | [78] 0.95 | [79] 0.93 | [80] 0.958 | [81] 0.92 | [82] 0.964 | [83] 1.01 | [84] 0.921 | [85] 0.962 | [86] 0.948 | [87] 0.928 | [88] 0.937 | [89] 0.949 | [90] 0.876 | [91] 0.959 | [92] 0.949 | [93] 0.945 | [94] 0.956 | [95] 0.957
active: [66] 0.857

CSc1nc(Sc2n[nH]c(-c3ccccc3)n2)cc(Sc2n[nH]c(-c3ccccc3)n2)n1
inactive: [27] 1.01 | [28] 0.99 | [29] 0.999 | [30] 1 | [31] 1 | [32] 0.995 | [33] 1.03 | [3] 0.991 | [34] 1.01 | [35] 0.995 | [36] 1.01 | [37] 0.995 | [38] 0.984 | [39] 1.01 | [40] 1.01 | [41] 1.03 | [42] 1 | [43] 1 | [44] 1.02 | [45] 0.99 | [46] 1 | [47] 1.01 | [48] 1.02 | [49] 1 | [50] 1.01 | [8] 1.13 | [51] 0.928 | [52] 1.22 | [53] 1 | [54] 1.01 | [55] 0.875 | [56] 0.978 | [57] 1.02 | [58] 1.01 | [59] 1.01 | [60] 1.2 | [61] 1.01 | [62] 1.01 | [63] 1.01 | [64] 1.02 | [65] 1.09 | [67] 1.01 | [68] 1.03 | [69] 1.01 | [70] 1.01 | [71] 1.02 | [72] 1.02 | [73] 1 | [74] 1.01 | [75] 1 | [76] 0.929 | [77] 1.01 | [78] 1.01 | [79] 1.01 | [80] 1.02 | [81] 1.03 | [82] 1.02 | [83] 1.05 | [84] 0.913 | [85] 1 | [86] 1.02 | [87] 1.01 | [88] 1.01 | [89] 0.998 | [90] 0.89 | [91] 1.01 | [92] 1 | [93] 1 | [94] 1.01 | [95] 1.01
active: [66] 0.855

From PubChem BioAssay AID1159580 (chemical genetic matrix, 2015)
